The results in this text go back to PubChem BioAssay.

Molecules are shown by their SMILES. Active and inactive are the calls of the source.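 The calls were made as follows, unless noted: active = inhibition at or above 50% at 10 µM; inactive = inhibition below 50%.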

Test [1] can be described thus: inhibitors of TNFa-induced NFkB p65 translocation, primary screen, imaging, HUVEC, MLSMR starter and 10KST1 sets (AID 438;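 active = inhibition above 20% together with a positive visual image hit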;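 also: compound added about 3h40 before a 20 min TNFalpha stimulation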;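 as to inhibition: signal is the nuclear over cytoplasmic p65 intensity ratio per well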). As to conditions: HUVEC TNFa-induced p65 nuclear translocation; cell count: measured here: nuclei count (cytotoxicity indicator), at 2.08 µM; inhibition: at 2 µM, stronger effect = higher value, 0% TNFa-plus-vehicle, 100% no-TNFa wells.
The nature of test [2]: reduction of polyQ htt aggregates in cells – imaging, exon1htt(103Q)mCFP cells, high-content imaging, primary screen (AID 483;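 active = visual image review flags a hit and inhibition of aggregation exceeds 20%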;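 also: compound exposure lasted 3 days before fixation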;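 as to nuclei count: percent of the per-plate median nuclei count of sample wells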). As to conditions: exon1htt(103Q)mCFP cell line, aggregate imaging, at 2 µM; inhibition of aggregation: stronger effect = higher value; nuclei count: measured here: cell count, toxicity.
Test [3] in a line: endothelial E-selectin expression blockers – imaging, HUVEC, immunofluorescence, MLSMR starter and 10KST1 sets, primary screen (AID 487;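 active = visually confirmed hit in the image check and inhibition above 20%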;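 as to inhibition: signal is fraction of cell area covered by stained E-selectin grains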;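 as to nuclei count: 100% = median nuclei count of all wells on the same plate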). The settings on record: HUVEC TNFalpha-induced E-selectin immunofluorescence imaging, at 2 µM; inhibition: stronger effect = higher value; nuclei count: measured here: cell number, toxicity.
In test [4] the target is Voltage-gated potassium channel subunit beta-2 (Rattus norvegicus) (UniProt P62483). In words: inhibitors of rat Kvbeta2 reductase activity – biochemical, NADPH fluorescence, primary screen (AID 622;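 active = fluorescence slope higher than the sample average by over 3 SD, cut at about -0.22 in these data, passing the limit was not always enough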;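 also: slope of raw intensity against log time taken from 70 to 1610 s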). The settings on record: recombinant KvBeta, 4-cyanobenzaldehyde reduction, at 10 µM, stronger effect = higher value.
Test [5] has the same target. In words: enhancers of rat Kvbeta2 NADPH turnover – biochemical, NADPH fluorescence, primary screen (AID 623;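 active = NADPH fluorescence slope more negative than the mean of all samples by about 3 SD, 99.7% confidence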;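 also: fluorescence intensity change per second fitted from 20 to 320 s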). As to conditions: Recombinant KvBeta, NADPH fluorescence decrease slope, 10 min; at 10 µM; stronger effect = lower value.
Test [6] has as its target Alpha-2C adrenergic receptor (Homo sapiens) (UniProt P18825). As to the kind of experiment: compounds altering alpha2C-coupled GIRK flux – cell-based, HEK293 alpha2C/GIRK1/2, thallium flux, primary screen (AID 624;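 active = fluorescence slope after compound addition differing from the mean of all screened samples at 99.7% confidence, in either direction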;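 also: slope of fluorescence ratio to pre-addition baseline per second over 15 to 24 s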). The settings on record: thallium flux BTC fluorescence, at 10 µM, actives lie on both sides.
Test [7] in a line: blockers of RIG-like receptor reporter activation – cell-based, Sendai virus stimulus, luciferase, 10K MLSCN set, TLR/RLR signaling modifier project, primary screen (AID 602276).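 Also: firefly luciferase from ISG56 promoter only with Renilla not read in this screen; 0% = Sendai virus plus DMSO and 100% = medium plus DMSO without virus.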 As to conditions: HEK293 RL24 IRF3 luciferase reporter, at 10 µM, stronger effect = higher value. For orientation: A reporter such as luciferase makes a cellular process visible.
Test [8] in a line: TLR3 IRF3 reporter activation blockers – cell-based, poly I:C stimulus, luciferase, 10K MLSCN set, primary screen (AID 602277;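 active = inhibition of the reporter signal at or above 50%; inactive = inhibition below 50%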). The settings on record: HEK293-TLR3 RL24 IRF3 luciferase reporter, at 10 µM, stronger effect = higher value.

Chain of Voltage-gated potassium channel subunit beta-2 (Rattus norvegicus) (P62483 whole entry, looked up): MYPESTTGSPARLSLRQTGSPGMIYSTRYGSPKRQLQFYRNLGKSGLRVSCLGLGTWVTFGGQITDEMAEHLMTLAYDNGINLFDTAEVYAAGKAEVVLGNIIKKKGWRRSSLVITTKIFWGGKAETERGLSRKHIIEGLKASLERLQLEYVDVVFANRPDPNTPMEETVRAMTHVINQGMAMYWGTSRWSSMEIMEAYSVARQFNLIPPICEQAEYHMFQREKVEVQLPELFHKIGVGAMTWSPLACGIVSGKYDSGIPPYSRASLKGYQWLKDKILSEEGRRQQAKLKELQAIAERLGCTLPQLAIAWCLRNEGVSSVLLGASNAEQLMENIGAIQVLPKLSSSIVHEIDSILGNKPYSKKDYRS
Chain of Alpha-2C adrenergic receptor (Homo sapiens) (P18825 whole entry, looked up): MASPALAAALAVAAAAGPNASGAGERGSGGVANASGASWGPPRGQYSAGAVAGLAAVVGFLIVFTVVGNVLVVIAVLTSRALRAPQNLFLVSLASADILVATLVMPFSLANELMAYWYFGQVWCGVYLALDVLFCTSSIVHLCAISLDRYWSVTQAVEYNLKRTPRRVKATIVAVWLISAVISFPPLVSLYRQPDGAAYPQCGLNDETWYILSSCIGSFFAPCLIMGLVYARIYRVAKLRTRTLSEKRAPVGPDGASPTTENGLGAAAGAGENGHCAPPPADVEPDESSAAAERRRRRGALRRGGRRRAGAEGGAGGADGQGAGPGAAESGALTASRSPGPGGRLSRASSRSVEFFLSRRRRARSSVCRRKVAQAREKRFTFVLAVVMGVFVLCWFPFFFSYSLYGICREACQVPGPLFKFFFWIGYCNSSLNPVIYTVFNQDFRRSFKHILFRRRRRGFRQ

Take `C/C(Nc1cccc(F)c1)=C(/C#N)C(N)=O`: the cell count in test [1] was found to be 640. Moreover, the inhibition (as a rule, the change of the read-out against control, counted positive when it falls) in test [1] was 3.4% (inactive); in test [3], 48.6% (inactive); in test [7] it was -10.6% (inactive); in test [8], -10.3% (inactive). Further, in test [2], the inhibition of aggregation is 1.6% (inactive). Also, the nuclei count in test [2] worked out at 104%; in test [3], 106%. For the same molecule, the fluorescence slope in test [4] was -0.361 (inactive). Also, the NADPH fluorescence slope in test [5] was -3.8e-05 (inactive). In test [6], the slope was 0.00545 (inactive).

Take `CCCc1cc(=O)[nH]c(/N=C(\N)Nc2ccccc2)n1`: the cell count in test [1] was found to be 826. Besides, the inhibition in test [1] was 3.6% (inactive); in test [3], -95.3% (inactive); in test [7], 12.3% (inactive); in test [8], 16.6% (inactive). In test [2], the inhibition of aggregation was -12.7% (inactive). Also, the nuclei count in test [2] stood at 94.3%; in test [3] it was 138%. The fluorescence slope in test [4] was -0.431 (inactive). The NADPH fluorescence slope in test [5] was -2.5e-05 (inactive). Further, the slope in test [6] is 0.0048 (inactive).

Turning to `COc1ccc(C(=O)Nc2ccc(S(=O)(=O)NC(C)=O)cc2)cc1`, in test [1], the cell count is 568. Also, the inhibition in test [1] is 2.4% (inactive); in test [3], 9.3% (inactive); in test [7], 10.3% (inactive); in test [8], 6.87% (inactive). The inhibition of aggregation in test [2] is 21.1% (inactive). In addition, the nuclei count worked out at 92.1% in test [2] and 107% in test [3]. The fluorescence slope in test [4] was -0.494 (inactive). In addition, the NADPH fluorescence slope in test [5] is -2.4e-05 (inactive). Also, the slope in test [6] was 0.00509 (inactive).

With `C(=C\c1ccccc1)/CSc1nnc(-c2ccccn2)n1Cc1ccco1`, the cell count in test [1] came out at 574. The inhibition in test [1] was 1.1% (inactive); in test [3], -95.8% (inactive); in test [7] it was 68.5% (active); in test [8], 58.9% (active). In addition, the inhibition of aggregation in test [2] was -38.4% (inactive). Also, the nuclei count in test [2] worked out at 24%; in test [3], 109%. For the same molecule, the fluorescence slope in test [4] is -0.5 (inactive). For the same molecule, the NADPH fluorescence slope in test [5] was -5.3e-05 (inactive). The slope in test [6] was 0.00478 (inactive).

Take `S=c1[nH]nc(-c2ccccc2)n1C1C=CCCC1` (centres undefined): the cell count in test [1] was found to be 240. In addition, the inhibition in test [1] is 0.4% (inactive); in test [3] it was -329% (inactive); in test [7] it was 4.48% (inactive); in test [8], 35.6% (inactive). In addition, the inhibition of aggregation in test [2] is 14.7% (inactive). Moreover, the nuclei count came to 94% in test [2] and 146% in test [3]. Further, the fluorescence slope in test [4] was -0.465 (inactive). In test [5], the NADPH fluorescence slope is -1.5e-05 (inactive). The slope in test [6] was 0.00318 (inactive).

With `Cc1nnc(NC(=O)c2ccco2)s1`, in test [1], the cell count came out at 697. Besides, the inhibition is 1.3% (inactive) in test [1], -34.3% (inactive) in test [3], 3.15% (inactive) in test [7] and 14.4% (inactive) in test [8]. In test [2], the inhibition of aggregation is -21.8% (inactive). Moreover, the values for the nuclei count in test [2] and in test [3] were 107% and 110%, respectively. In test [4], the fluorescence slope is -0.521 (inactive). In test [5], the NADPH fluorescence slope is -3.3e-05 (inactive). The slope in test [6] was 0.00691 (inactive).

With `Cc1ccc(C(=O)N2CCCC(c3nc4c(nnn4Cc4ccccc4)c(=O)[nH]3)C2)cc1` (centres undefined), the cell count in test [1] came out at 671. The inhibition in test [1] is -6.5% (inactive); in test [3], -44.4% (inactive); in test [7] it was 13.8% (inactive); in test [8] it was 21.2% (inactive). Besides, in test [2], the inhibition of aggregation is -2.8% (inactive). Also, the nuclei count in test [2] is 118%; in test [3] it was 104%. Further, the fluorescence slope in test [4] is -0.38 (inactive). Besides, the NADPH fluorescence slope in test [5] is -5.9e-05 (inactive). For the same molecule, the slope in test [6] is 0.00676 (inactive).

Take `Cc1nc2ccccc2c2oc(C(=O)NCC3COc4ccccc4O3)cc12` (centres undefined): the cell count in test [1] was determined as 532. Further, the inhibition is 7.6% (inactive) in test [1], 3.3% (inactive) in test [3], 9.7% (inactive) in test [7] and -3.35% (inactive) in test [8]. Further, in test [2], the inhibition of aggregation was -11.9% (inactive). For the same molecule, the figures for the nuclei count in test [2] and in test [3] were 91.7% and 99%, respectively. Moreover, the fluorescence slope in test [4] was -0.569 (inactive). Also, the NADPH fluorescence slope in test [5] was -1.4e-05 (inactive). Moreover, the slope in test [6] was 0.00744 (inactive).

For the molecule `O=C(Nc1ccc(-c2noc(-c3cccs3)n2)cc1)c1cccnc1`, the cell count in test [1] worked out at 595. Further, the inhibition is 8.2% (inactive) in test [1], -49.2% (inactive) in test [3], -67.5% (inactive) in test [7] and -122% (inactive) in test [8]. Besides, the inhibition of aggregation in test [2] is 28% (inactive). In addition, the nuclei count in test [2] amounted to 115%; in test [3] it was 95.8%. Besides, the fluorescence slope in test [4] was -0.474 (inactive). The NADPH fluorescence slope in test [5] is 2.2e-05 (inactive). For the same molecule, the slope in test [6] was 0.00649 (inactive).

On to `O=S(=O)(NC1CCCC1)c1ccc(S(=O)(=O)N2CCc3ccccc32)cc1`, for which, in test [1], the cell count was determined as 395. Besides, the inhibition in test [1] was 0% (inactive); in test [3] it was -13.9% (inactive); in test [7], 5.42% (inactive); in test [8], -11.7% (inactive). For the same molecule, the inhibition of aggregation in test [2] was 8.6% (inactive). In addition, the nuclei count in test [2] was 102%; in test [3] it was 97.5%. In test [4], the fluorescence slope is -0.589 (inactive). For the same molecule, the NADPH fluorescence slope in test [5] is -1.9e-05 (inactive). The slope in test [6] is 0.00513 (inactive).

As for `CCOC(=O)c1nc2sc3c(c2c(=O)[nH]1)CCCC3`, the cell count in test [1] worked out at 763. The inhibition is -1.6% (inactive) in test [1], 2.7% (inactive) in test [3], 13.1% (inactive) in test [7] and 11.2% (inactive) in test [8]. Moreover, in test [2], the inhibition of aggregation was -9.6% (inactive). In addition, the nuclei count in test [2] is 84.3%; in test [3], 102%. For the same molecule, the fluorescence slope in test [4] is -0.0445 (active). For the same molecule, in test [5], the NADPH fluorescence slope is -1.1e-05 (inactive). The slope in test [6] is 0.0045 (inactive).

Turning to `CC(=O)N1CCN=C1SCc1c(F)cccc1Cl`, the cell count in test [1] was determined as 509. The inhibition in test [1] is 9.8% (inactive); in test [3], 9.3% (inactive); in test [7] it was -11.7% (inactive); in test [8], 4.78% (inactive). For the same molecule, in test [2], the inhibition of aggregation was -12.4% (inactive). The nuclei count in test [2] came out at 110%; in test [3] it was 93.3%. In addition, the fluorescence slope in test [4] was -0.626 (inactive). Also, the NADPH fluorescence slope in test [5] is 1.8e-05 (inactive). For the same molecule, the slope in test [6] is 0.00565 (inactive).

`CCOC(=O)CN1CC23C=CC(O2)C(C(=O)NC2CCCC2)C3C1=O` (centres undefined): the cell count in test [1] was determined as 671. In addition, the inhibition was 4.1% (inactive) in test [1], -66.9% (inactive) in test [3], 11.3% (inactive) in test [7] and 29.5% (inactive) in test [8]. Also, in test [2], the inhibition of aggregation was 0.3% (inactive). The nuclei count in test [2] was found to be 99.1%; in test [3], 119%. In test [4], the fluorescence slope was -0.576 (inactive). Also, in test [5], the NADPH fluorescence slope was -2.3e-05 (inactive). The slope in test [6] is 0.00621 (inactive).

Consider `CC1(C)CC(=O)N(CC(=O)NCc2ccccc2)c2ccccc2S1(=O)=O`, for which the cell count in test [1] stood at 807. Besides, the inhibition is -1.7% (inactive) in test [1], -20% (inactive) in test [3], 12.3% (inactive) in test [7] and 20.7% (inactive) in test [8]. For the same molecule, in test [2], the inhibition of aggregation is -7.8% (inactive). In addition, the nuclei count stood at 123% in test [2] and 120% in test [3]. Further, the fluorescence slope in test [4] is -0.602 (inactive). Besides, the NADPH fluorescence slope in test [5] is 1.2e-05 (inactive). Also, in test [6], the slope was 0.00666 (inactive).
